Test [1] in a line: NCI Yeast Anticancer Drug Screen. Data for the rad50 strain (AID 155).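 Also: 0% = growth of vehicle-only cultures of the same strain.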 The settings on record: S. cerevisiae rad50 strain growth inhibition, stronger effect = higher value. In outline:
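Yeast carrying a defined DNA repair defect were exposed to test compounds, and growth was compared with vehicle-treated controls to give percent inhibition.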

The nature of test [2]: NCI Yeast Anticancer Drug Screen. Data for the mec2-1 strain (AID 157). The settings on record: S. cerevisiae mec2-1 strain, stronger effect = higher value. A digest of the protocol:
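Readout is yeast growth inhibition, normalised to vehicle-treated controls, in the mec2-1 strain exposed to compound.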

A short description of test [3]: NCI Yeast Anticancer Drug Screen. Data for the sgs1 mgt1 strain (AID 161).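 Also: 0% = growth of cultures given vehicle only.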 The settings on record: S. cerevisiae sgs1 mgt1 strain, stronger effect = higher value. A digest of the protocol:
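Yeast cells carrying a defined DNA-repair defect were exposed to test compounds. Growth inhibition was measured relative to vehicle-treated controls.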

The nature of test [4]: NCI Yeast Anticancer Drug Screen. Data for the cln2 rad14 strain (AID 165).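 Also: 0% = growth equal to vehicle treated cultures.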 To be noted: S. cerevisiae cln2 rad14 strain, stronger effect = higher value. In outline: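 Relative to vehicle controls, growth inhibition of compound-treated cln2 rad14 yeast was recorded.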
Test [5] is described as follows: NCI Yeast Anticancer Drug Screen. Data for the bub3 strain (AID 167). To be noted: S. cerevisiae bub3 mutant strain, stronger effect = higher value. A digest of the protocol:
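Compounds were applied to a genetically altered yeast strain carrying a cell-cycle control defect. Growth inhibition was scored against vehicle-treated controls.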

A short description of test [6]: NCI Yeast Anticancer Drug Screen. Data for the mlh1 rad18 strain (AID 175). The settings on record: S. cerevisiae mlh1 rad18 strain growth inhibition, stronger effect = higher value. In outline: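 Test agents were incubated with a yeast strain of defined genotype (DNA damage repair defect). Inhibition of growth was derived by comparison with vehicle-exposed cultures.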
[7] abbreviates: at 5.0 µM (retest, dose inferred, filed as 0.5).
Setting [8] is: at 50.0 µM (retest, dose inferred, filed as 5.0).

Molecules are shown by their SMILES. Where “and” joins values, the source holds several entries; their conditions need not be identical. Equal entries are not always repeated. Compounds without any hit were thinned out: in the full panel of roughly 79,000, 15% have a hit. Some structures have more than one record in an assay (separate samples or runs), and their calls can disagree. Calls of active or inactive are those of the source. Rule as the data show it: active = growth inhibition above about 70%; inactive = the rest.

On to `CCC[CH2][Sn]([CH2]CCC)([O]C(=O)C(N)CSC)[O]C(=O)C(N)CSC` (configuration not stated), for which the growth inhibition in test [1] (setting [7]) was 7% (inactive); in test [1] (setting [8]), 7% (inactive); in test [1] (at 50.0 µM) it was 90% (active); in test [2] (setting [7]), 10% (inactive); in test [2] (setting [8]) it was 10% (inactive); in test [2] (at 50.0 µM), 89.3% (active). Moreover, the growth inhibition in test [3] (setting [7]) was -5% (inactive); in test [3] (setting [8]), -5% (inactive); in test [3] (at 50.0 µM), 86.2% (active); in test [4] (setting [7]), 1% (inactive); in test [4] (setting [8]) it was 1% (inactive); in test [4] (at 50.0 µM) it was 52.9% (inactive). Besides, the growth inhibition in test [5] (setting [7]) is -4% (inactive); in test [5] (setting [8]) it was -4% (inactive); in test [5] (at 50.0 µM), 88.8% (active); in test [6] (setting [7]), -18% (inactive); in test [6] (setting [8]), -18% (inactive); in test [6] (at 50.0 µM), 83.1% (active).

On to `CCC(C)(C)c1ccc(O)cc1`, for which the growth inhibition in test [1] (setting [7]) is -1% (inactive); in test [1] (setting [8]) it was 16% (inactive); in test [1] (at 50.0 µM), -19.3% (inactive) and 59.8% (inactive); in test [2] (setting [7]), -3% (inactive); in test [2] (setting [8]) it was 0% (inactive); in test [2] (at 50.0 µM) it was -17.4% (inactive) and 40.9% (inactive). The growth inhibition in test [3] (setting [7]) is -10% (inactive); in test [3] (setting [8]), 5% (inactive); in test [3] (at 50.0 µM), -10.9% (inactive) and 63% (inactive); in test [4] (setting [7]), 1% (inactive); in test [4] (setting [8]) it was -4% (inactive); in test [4] (at 50.0 µM) it was -15.2% (inactive) and -13.6% (inactive). Also, the growth inhibition in test [5] (setting [7]) is 2% (inactive); in test [5] (setting [8]), 7% (inactive); in test [5] (at 50.0 µM), -28.6% (inactive) and 38.3% (inactive); in test [6] (setting [7]) it was -2% (inactive); in test [6] (setting [8]), 11% (inactive); in test [6] (at 50.0 µM) it was -17.7% (inactive) and 64.5% (inactive).

As to `CCC[CH2][Sn]1([CH2]CCC)[O]C(=O)c2cc(C)ccc2[O]1`, the growth inhibition in test [1] (setting [7]) was 82% (active); in test [1] (setting [8]), 97% (active); in test [1] (at 50.0 µM), 88.8% (active); in test [2] (setting [7]), 89% (active); in test [2] (setting [8]), 98% (active); in test [2] (at 50.0 µM), 90.8% (active). For the same compound, the growth inhibition is 86% (active) in test [3] (setting [7]); 98% (active) in test [3] (setting [8]); 91.5% (active) in test [3] (at 50.0 µM); 71% (active) in test [4] (setting [7]); 97% (active) in test [4] (setting [8]); 89.3% (active) in test [4] (at 50.0 µM). For the same compound, the growth inhibition in test [5] (setting [7]) is 91% (active); in test [5] (setting [8]), 98% (active); in test [5] (at 50.0 µM), 90.6% (active); in test [6] (setting [7]), 91% (active); in test [6] (setting [8]) it was 98% (active); in test [6] (at 50.0 µM) it was 89% (active).

For `Nc1nc(CCl)cs1`, the growth inhibition in test [1] (setting [7]) is -2% (inactive); in test [1] (setting [8]), -5% (inactive); in test [1] (at 50.0 µM) it was -2.05% (inactive) and -11.7% (inactive); in test [2] (setting [7]) it was 0% (inactive); in test [2] (setting [8]) it was -2% (inactive); in test [2] (at 50.0 µM), -24.7% (inactive) and -9.55% (inactive). The growth inhibition in test [3] (setting [7]) is 1% (inactive); in test [3] (setting [8]) it was -3% (inactive); in test [3] (at 50.0 µM), -17.6% (inactive) and -0.25% (inactive); in test [4] (setting [7]) it was -7% (inactive); in test [4] (setting [8]), -8% (inactive); in test [4] (at 50.0 µM), 75.8% (active) and -22.8% (inactive). The growth inhibition was -4% (inactive) in test [5] (setting [7]); -7% (inactive) in test [5] (setting [8]); 52.4% (inactive) and 4.7% (inactive) in test [5] (at 50.0 µM); -2% (inactive) in test [6] (setting [7]); -6% (inactive) in test [6] (setting [8]); 17.8% (inactive) and -17% (inactive) in test [6] (at 50.0 µM).

As for `O=[As]c1ccc(Cl)cc1Cl` (configuration not stated), the growth inhibition in test [1] (setting [7]) was 100% (active); in test [1] (setting [8]), 99% (active); in test [1] (at 50.0 µM), 99.7% (active); in test [2] (setting [7]) it was 100% (active); in test [2] (setting [8]), 100% (active); in test [2] (at 50.0 µM), 99.7% (active). In addition, the growth inhibition was 99% (active) in test [3] (setting [7]); 100% (active) in test [3] (setting [8]); 99.7% (active) in test [3] (at 50.0 µM); 100% (active) in test [4] (setting [7]); 99% (active) in test [4] (setting [8]); 99.3% (active) in test [4] (at 50.0 µM). Besides, the growth inhibition in test [5] (setting [7]) was 99% (active); in test [5] (setting [8]), 100% (active); in test [5] (at 50.0 µM), 99.2% (active); in test [6] (setting [7]), 100% (active); in test [6] (setting [8]), 99% (active); in test [6] (at 50.0 µM), 99.3% (active).

Regarding `O=[N+]([O-])c1ccc(SC2CCCCCCC2Cl)c([N+](=O)[O-])c1` (configuration not stated), the growth inhibition was 6% (inactive) in test [1] (setting [7]); 22% (inactive) in test [1] (setting [8]); 22.1% (inactive) in test [1] (at 50.0 µM); 8% (inactive) in test [2] (setting [7]); 41% (inactive) in test [2] (setting [8]); 4.3% (inactive) in test [2] (at 50.0 µM). The growth inhibition is 10% (inactive) in test [3] (setting [7]); 76% (active) in test [3] (setting [8]); 30.1% (inactive) in test [3] (at 50.0 µM); -1% (inactive) in test [4] (setting [7]); 29% (inactive) in test [4] (setting [8]); 14.8% (inactive) in test [4] (at 50.0 µM). Also, the growth inhibition in test [5] (setting [7]) is 15% (inactive); in test [5] (setting [8]), 85% (active); in test [5] (at 50.0 µM), 20.5% (inactive); in test [6] (setting [7]), 7% (inactive); in test [6] (setting [8]) it was 53% (inactive); in test [6] (at 50.0 µM), 72.8% (active).

With `O=C(c1ccc(Br)cc1)C1C(c2ccccc2)N1C1CCCCC1` (configuration not stated), the growth inhibition is 1% (inactive) in test [1] (setting [7]); 79% (active) in test [1] (setting [8]); 95.7% (active) in test [1] (at 50.0 µM); 0% (inactive) in test [2] (setting [7]); 73% (active) in test [2] (setting [8]); 96.6% (active) in test [2] (at 50.0 µM). In addition, the growth inhibition in test [3] (setting [7]) was -1% (inactive); in test [3] (setting [8]) it was 72% (active); in test [3] (at 50.0 µM), 96.5% (active); in test [4] (setting [7]), -4% (inactive); in test [4] (setting [8]), 58% (inactive); in test [4] (at 50.0 µM), 94.2% (active). Further, the growth inhibition in test [5] (setting [7]) was 4% (inactive); in test [5] (setting [8]), 94% (active); in test [5] (at 50.0 µM) it was 95% (active); in test [6] (setting [7]), -2% (inactive); in test [6] (setting [8]), 86% (active); in test [6] (at 50.0 µM) it was 91% (active).

Regarding `C[CH2][Sn]1([CH2]C)[c]2ccccc2Oc2cccc[c]21`, the growth inhibition in test [1] (setting [7]) was 99% (active); in test [1] (setting [8]), 98% (active); in test [1] (at 50.0 µM), 99% (active); in test [2] (setting [7]) it was 99% (active); in test [2] (setting [8]), 99% (active); in test [2] (at 50.0 µM) it was 99.4% (active). Besides, the growth inhibition in test [3] (setting [7]) was 99% (active); in test [3] (setting [8]), 99% (active); in test [3] (at 50.0 µM) it was 99.3% (active); in test [4] (setting [7]), 97% (active); in test [4] (setting [8]) it was 98% (active); in test [4] (at 50.0 µM), 98.8% (active). Besides, the growth inhibition was 99% (active) in test [5] (setting [7]); 99% (active) in test [5] (setting [8]); 99.2% (active) in test [5] (at 50.0 µM); 99% (active) in test [6] (setting [7]); 99% (active) in test [6] (setting [8]); 99% (active) in test [6] (at 50.0 µM).

Take `CCC[CH2][Sn]([Cl])([CH2]C)[O][Sn]([Cl])([CH2]C)[CH2]CCC` (configuration not stated): the growth inhibition is 88% (active) in test [1] (setting [7]); 98% (active) in test [1] (setting [8]); 83.5% (active) in test [1] (at 50.0 µM); 96% (active) in test [2] (setting [7]); 99% (active) in test [2] (setting [8]); 88.2% (active) in test [2] (at 50.0 µM). Moreover, the growth inhibition was 81% (active) in test [3] (setting [7]); 97% (active) in test [3] (setting [8]); 89.6% (active) in test [3] (at 50.0 µM); 84% (active) in test [4] (setting [7]); 97% (active) in test [4] (setting [8]); 91.2% (active) in test [4] (at 50.0 µM). Besides, the growth inhibition is 84% (active) in test [5] (setting [7]); 97% (active) in test [5] (setting [8]); 89.2% (active) in test [5] (at 50.0 µM); 95% (active) in test [6] (setting [7]); 98% (active) in test [6] (setting [8]); 90.2% (active) in test [6] (at 50.0 µM).

These data come from PubChem BioAssay (NCI).
